An excerpt weighted towards active compounds, which were near 3.7% of everything screened.
tim10-1 inh: inhibits growth of tim10-1 mutant yeast; S. cerevisiae tim10-1 ts strain growth, BacTiter-Glo, 24 h; AID 463190; 330,000 compounds, 2.2% hits; inhibition, % at 20 µM;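 active means inhibition of at least 40%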;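 further: mutant grown at 25 °C; 0% = DMSO wells with yeast and 100% = wells holding no yeast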
PfHsp90 set2: growth inhibition of yeast expressing Plasmodium Hsp90 | AID 504621 | S. cerevisiae expressing PfHsp90, BacTiter-Glo ATP, 48 h; yeast lacking PDR1 and PDR3 efflux regulators | 310,000 compounds, 0.32% hits | inhibition, % at 9.4 µM;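 active means every replicate shows inhibition above about 80%, whatever the replicate mean, limit read from the data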;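 further: 0% = DMSO neutral controls and 100% = 20 µM radicicol positive controls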
TIM10 inh: growth inhibitors of TIM10 yeast strain | S. cerevisiae TIM10 strain growth, BacTiter-Glo luminescence, 24 h | inhibition, % at 10 µM | 330,000 compounds, 1.4% hits;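 active means inhibition of 40% or more at the single tested concentration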;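 further: wild-type TIM10 isogenic control strain grown at permissive 25 °C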
tim23-1 inh: growth inhibitors of tim23-1 mutant yeast; S. cerevisiae tim23-1 growth, BacTiter-Glo luminescence, 24 h; inhibition, % at 20 µM; 330,000 compounds, 1.3% hits;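 active means growth inhibition of the mutant yeast at or above 50%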;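 further: temperature-sensitive mutant grown at 25 °C; plate controls were DMSO-treated mutant yeast for no effect and medium wells lacking yeast for full effect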
NALP3 yeast inh: inhibitors of NALP3 inflammasome in yeast | 330,000 compounds, 0.39% hits | inhibition, % at 10 µM | Yeast reconstituted NLRP3/ASC/caspase-1, beta-gal luminescence, 24 h;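 active means inhibition of 50% or more; inactive means inhibition below 50%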;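 further: plate controls were induced DMSO wells for no effect and uninduced yeast grown without galactose for full effect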
tim10 confirm: confirmation of TIM10 yeast growth inhibitors. 4,600 compounds, 63% hits. inhibition, % at 10 µM. S. cerevisiae tim10 strain growth, BacTiter-Glo luminescence, 24 h. shares compounds with TIM10 inh;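 active means inhibition of yeast growth at or above a set limit in either of two replicates at 10 µM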;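 further: this counterscreen used the strain with wild-type TIM10; 0% = yeast with DMSO and 100% = medium wells lacking yeast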
* hit, by the source's call; . = no result given; ! = not active in a repeat.

SMILES | tim10-1 inh | PfHsp90 set2 | TIM10 inh | tim23-1 inh | NALP3 yeast inh | tim10 confirm
CN(c1ccccc1)c1nc(N)c([N+](=O)[O-])c(N2CCCCCC2)n1 | 23.8 | -1.3 | 45.2* | 40.9 | 26.9 | 17.4
Cc1cc(N/N=C/c2c[nH]c3ccccc23)c2ccccc2n1 | 33.7 | 11.3 | 53.5* | 39.2 | 16.9 | 33.8*
COc1ccc(CNC(=S)N/N=C(\C)c2ccc(OC)cc2)cc1 | 33.8 | -5.0 | 43.6* | -11.4 | 6.7 | 43.9*
O=[N+]([O-])c1ccc(O)c(C2=NNC(c3ccccc3F)C2)c1 (stereo not drawn) | 35.5 | -56.3 | 49.9* | 42.9 | -5.4 | 56.7*
O=C(c1cccs1)N1CCc2ccccc21 | -3.3 | -21.7 | 7.0 | 24.5 | 15.4 | .
CCOc1ccccc1CNc1ccc(O)cc1 | . | -11.3 | . | . | . | .
Cc1c([N+](=O)[O-])cc(C(=O)Oc2ccc(Br)cc2C(=S)N2CCCCC2)cc1[N+](=O)[O-] | 33.8 | -27.5 | 44.0* | 21.5 | 30.7 | 32.1*
CCC1CCc2sc(C(=O)N3CCCN(C)CC3)cc2C1 (stereo not drawn) | 26.3 | 6.7 | 8.5 | -7.0 | 14.7 | .
O=C(O)COc1ccccc1/C=N/NC(=O)CSc1nc2ccccc2c(=O)n1-c1ccccc1 | 9.6 | 3.1 | -6.6 | 16.9 | 22.3 | .
O=C1c2ccccc2C(=O)C1c1nccc2ccccc12 | 6.0 | 11.7 | 49.4* | 20.7 | 15.2 | 46.6*
COCCCNC(=S)N/N=C/c1ccc2ccccc2c1 | 16.3 | -11.7 | 41.0* | 35.0 | -13.5 | 37.3*
O=C(NNS(=O)(=O)c1ccccc1Cl)c1nn(-c2ccc(F)cc2)ccc1=O | -3.2 | 0.9 | -0.1 | -6.1 | 10.1 | .
CC(C)C[C@@H](CSc1ccc(Br)cc1)N1CCN(C)CCC1=O | 14.1 | . | 8.1 | 12.4 | 21.8 | .
S=c1nc(-c2sccc2OCc2ccc(Cl)cc2Cl)[nH][nH]1 | 33.9 | -53.8 | 40.6* | -1.2 | 21.8 | 29.2*
Nc1ccc2c(c1)Cc1cc(N)c(Br)cc1-2 | . | 9.6 | . | . | . | .
CCOC(=O)Cc1csc(NC(=O)c2ccc3c(c2)OCO3)n1 | -20.3 | . | 43.3* | -12.4 | 20.4 | -2.9
O=C(c1ccccc1Cl)N(C(=O)c1ccccc1Cl)c1nccc(-c2cccs2)n1 | 27.3 | -31.3 | 41.8* | 28.4 | 5.7 | 10.2
CCCOc1ccc(C2=NNC(c3cccs3)=Nc3ccc(OC)cc32)cc1 | 22.3 | -7.6 | 51.5* | 40.0 | 18.5 | 38.8*
Cc1cccc(Cn2ccc(NC(=O)c3ccc4c(c3)OCO4)n2)c1 | 33.4 | -17.8 | 40.5* | 36.6 | 9.9 | 34.4*
Cc1ccc(NCc2nnc(SCC(=O)N(Cc3ccccc3)C(C)(C)C)o2)c(C)c1 | 34.2 | -14.5 | 40.5* | 28.8 | 4.7 | 16.3
O=C(O)/C=C/C(=O)Nc1ccc(NC(=O)c2ccccc2)c(Cl)c1 | 5.5 | 19.2 | 5.8 | 5.8 | -17.3 | .
CCOc1ccc(N/C(SCc2cccc([N+](=O)[O-])c2)=C(/C#N)C(N)=O)cc1 | 39.4 | -56.6 | 45.7* | 37.7 | -2.7 | 41.5*
CC(C)OC(=O)C(=O)NNc1ccccc1 | -7.6 | -0.6 | -25.9 | -68.8 | 13.7 | .
NS(=O)(=O)c1cccc(NC(=O)CCCC2CCCCC2)c1 | -2.9 | 1.4 | 11.5 | 6.7 | 9.5 | .
Oc1ccc(Cl)cc1CNc1ccc(Br)cn1 | 33.5 | . | 46.9* | 30.8 | 18.6 | 22.7
SMILES | tim10-1 inh | PfHsp90 set2 | TIM10 inh | tim23-1 inh | NALP3 yeast inh | tim10 confirm
CC(C)c1ccccc1N=C1SCCCN1C(=O)c1cccc(N2C(=O)CCC2=O)c1 | 22.6 | . | 11.4 | -0.9 | 3.3 | .
COc1cc(C(c2c(C)[nH][nH]c2=O)c2c(C)[nH][nH]c2=O)ccc1OC(=O)c1cccc([N+](=O)[O-])c1 | 4.9 | 7.3 | 16.6 | 3.8 | -15.3 | .
Oc1ccc(/C=N/Nc2ccnc3cc(Cl)ccc23)c(O)c1 | 5.5 | -15.4 | 47.4* | 6.7 | 19.8 | 36.0*
S=C(NCc1ccccc1Cl)Nc1ccccc1Cl | 27.5 | -27.2 | 42.6* | 37.9 | 9.6 | 38.5*
COc1ccc(-n2cc(-c3ccccc3)[n+]3c2CCCCC3)cc1 | 2.2 | -10.7 | 12.2 | -2.0 | 12.8 | .
COc1ccc(CNC(=S)Nc2ccccc2-c2ccccc2)cc1 | 23.8 | . | 47.7* | 14.7 | 9.8 | 30.4
O=C(/C=C/c1ccccc1)OCN1C(=O)c2ccccc2C1=O | 21.8 | 1.5 | 25.6 | 18.6 | -11.8 | .
COc1cccc(/C=N/NC(=O)c2cc(-c3ccccn3)nc3ccccc23)c1O | 19.5 | 21.7 | 44.6* | 24.8 | 2.4 | 7.0
O=[N+]([O-])c1cc(/C=N\Nc2nc(-c3ccccc3)cs2)ccc1O | 14.8 | -21.7 | 23.8 | 3.1 | 0.7 | .
CCOC(=O)c1oc2ccccc2c1NC(=O)c1cc(OC)cc(OC)c1 | 27.9 | 11.7 | 30.4 | 28.0 | 11.8 | .
CN(C)S(=O)(=O)N1CCC(Oc2ccc(C(=O)NC3CCOC(C)(C)C3)cc2)CC1 (stereo not drawn) | -15.2 | 15.5 | -5.8 | 6.7 | 17.2 | .
CCN(CC)c1ccc2cc(/C(N)=N/NC(=O)c3cccs3)c(=O)oc2c1 | -26.6 | . | 47.1* | 36.5 | 32.2 | 36.8*
O=S(=O)(c1ccccc1)C1(S(=O)(=O)c2ccccc2)CCCC1 | 20.7 | 13.3 | -32.8 | 8.8 | -3.1 | .
c1ccc(CNc2ncnc3ccccc23)cc1 | 7.9 | 16.3 | 81.1*! | -20.9 | 11.4 | -15.9
O=S(=O)(NCc1ccc2c(c1)OCO2)c1ccc2c(c1)oc1ccccc12 | 29.8 | 1.4 | 46.1* | 39.6 | 10.6 | 28.2*
CCCCN(C)CCNC(=O)Cn1ncc2c(=O)oc3ccc(C)cc3c21 | -12.5 | 27.7 | -43.4 | -23.3 | 2.6 | .
COc1cc(NC(=O)[C@@H]2CCCN(S(=O)(=O)c3cccc4cccnc34)C2)cc(OC)c1OC | 0.9 | -6.8 | -12.0 | -14.0 | 16.2 | .
O=C(N=Nc1c(O)[nH]c2ccccc12)c1cccs1 | 23.5 | -20.4 | 61.9* | 10.6 | 30.2 | 46.8*
O=C1c2ccccc2C(=O)C1c1ccnc2ccccc12 | 19.5 | 8.9 | 49.3* | 24.7 | 6.7 | 39.1*
CCOC(=O)CNc1c(-c2ccc(O)cc2)nc2ccc(Cl)cn12 | 19.5 | -18.4 | 23.9 | 42.5 | 12.3 | .
COc1cc(OC)cc(C(=O)NC(=S)NCCc2ccccc2)c1 | 22.4 | -21.0 | 44.0* | 48.4 | -3.1 | 18.1
CC(=O)c1ccccc1NS(=O)(=O)c1c(C)nn(-c2ccccc2)c1C | 32.4 | 10.3 | 47.0* | 48.1 | -1.6 | 29.8
O=C1CN(C(=O)c2cc3ccccc3o2)c2ccccc2N1 | 5.5 | -31.2 | 14.2 | 22.1 | 1.4 | .
CCN(C(=O)CSc1nnc(-c2cccc(Cl)c2)n1N)c1c(N)n(Cc2ccccc2)c(=O)[nH]c1=O | . | -4.5 | . | . | . | .
CC(NCC(=O)Nc1ccccc1C(=O)NC1CC1)c1cccc(C(F)(F)F)c1 (stereo not drawn) | 18.8 | 9.6 | 1.3 | 18.5 | 5.9 | .
Nc1nonc1C(=O)NCCN=Cc1cc(Cc2ccccc2)cc(Br)c1O | 13.2 | 123.0* | 51.2* | -55.7 | 18.1 | 67.2*
Cc1ccc2nsnc2c1NS(=O)(=O)c1c(C)ccc2nsnc12 | 39.6 | -5.8 | 12.0 | 30.6 | 23.7 | .
COc1ccc2c(c1)C(=NO)c1cc(OC)ccc1-2 | 37.9 | -5.6 | 44.9* | 10.5 | 43.8 | 37.5*
CC(C)C(=O)Nc1ccc(C(=O)N/N=C/c2cc(Br)cc(Br)c2O)cc1 | 12.7 | 5.6 | 7.8 | -3.7 | -12.6 | .
